Assay outcomes: PubChem BioAssay, several laboratories
Yeast superoxide: reduction of superoxide in aged yeast, primary screen, HTS | AID 2690, 2010 | 330,000 compounds, 0.18% hits | S. cerevisiae aged cells, superoxide DHE fluorescence; stronger effect = lower value | superoxide response (% of plate mean), % at 10 µM;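 active = superoxide response under a set limit, about three screen SD below normal, cut at about 65% in these data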;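 also: yeast aged for seven days with compound at 30 °C before DHE staining; 100% = average MFI of all compound-treated wells on the plate with controls excluded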
APOBEC3A inh: APOBEC3A ssDNA deaminase inhibitors, primary screen, selectivity assay for APOBEC3G inhibitor project, biochemical, FAM/TAMRA oligo cleavage fluorescence; 330,000 compounds, 0.41% hits; inhibition, % at 20 µM; AID 493011, 2011; recombinant A3A, FAM/TAMRA ssDNA deamination fluorescence; DNA dC->dU-editing enzyme APOBEC-3A (Homo sapiens), P31941;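 active = at least 40% inhibition at 20 µM here, with at most 30% in a related deaminase screen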;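 also: plate controls were A3A with DMSO for no effect and wells lacking A3A enzyme for full effect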
Target sequence (P31941 whole entry, looked up): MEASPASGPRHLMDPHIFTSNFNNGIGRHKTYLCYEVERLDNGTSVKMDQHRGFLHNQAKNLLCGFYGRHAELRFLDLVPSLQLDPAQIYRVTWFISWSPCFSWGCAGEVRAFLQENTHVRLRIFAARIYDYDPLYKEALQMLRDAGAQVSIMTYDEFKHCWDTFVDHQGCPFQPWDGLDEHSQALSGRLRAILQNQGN
APOBEC3G inh: APOBEC3G DNA deaminase inhibitors, primary screen, biochemical, fluorescence, single-stranded DNA substrate, uHTS; recombinant A3G, ssDNA deamination FAM/TAMRA fluorescence; inhibition, % at 20 µM; 330,000 compounds, 0.28% hits; AID 493012, 2011;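 active = inhibition of at least 40% at 20 µM, with no more than 30% in the related APOBEC3A deaminase screen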;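 also: plate controls were DMSO wells with A3G for no effect and wells lacking A3G enzyme for full effect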
PfG6PD inh: PfG6PD enzyme inhibitors, primary screen, biochemical, fluorescence intensity, uHTS; inhibition, % at 20 µM; 350,000 compounds, 0.78% hits; PfGluPho enzyme, NADPH resazurin-diaphorase fluorescence;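 active = inhibition reaching at least a set limit at 20 µM in the primary screen, cut at about 59% in these data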;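 also: 0% = DMSO wells with substrate and 100% = DMSO wells lacking glucose-6-phosphate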
PfM18AAP inh-1: PfM18AAP inhibitors, malaria aminopeptidase, primary screen, biochemical, QFRET, recombinant enzyme. M18 aspartyl aminopeptidase (Plasmodium falciparum 3D7). H-Glu-NHMec fluorogenic cleavage. inhibition, % at 7.35 µM. 290,000 compounds, 1.2% hits;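 active = inhibition above the campaign mean inhibition over all tested compounds plus 3 SD, cut at about 28% in these data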;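 also: 0% = plate median of test compound wells and 100% = 2 mM ZnCl2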
PfM18AAP inh-2: PfM18AAP inhibitors, malaria aminopeptidase, confirmation, biochemical, QFRET, recombinant enzyme, triplicate; 2,400 compounds, 28% hits; shares compounds with PfM18AAP inh-1; inhibition, % at 7.35 µM; H-Glu-NHMec fluorogenic cleavage;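 active = mean inhibition over replicate wells above the hit cutoff set for the earlier primary screen, cut at about 29% in these data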;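 also: 0% = median of test compound wells and 100% = 2 mM ZnCl2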
CTSL1 confirm: cathepsin L1 inhibitors, retest, confirmation, counter-screen for PFM18AAP inhibitor project, biochemical, QFRET, triplicate | shares compounds with PfM18AAP inh-1 | purified cathepsin L1, Z-Leu-Arg-MCA fluorescence | inhibition, % at 5.96 µM | 2,400 tested, under 10 active;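 active = average inhibition across replicates above the hit cutoff set in the earlier primary screen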;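 also: 0% = median of test compound wells and 100% = Z-Phe-Ala-diazomethylketone 1 µM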
Target sequence (P07711 whole entry, looked up): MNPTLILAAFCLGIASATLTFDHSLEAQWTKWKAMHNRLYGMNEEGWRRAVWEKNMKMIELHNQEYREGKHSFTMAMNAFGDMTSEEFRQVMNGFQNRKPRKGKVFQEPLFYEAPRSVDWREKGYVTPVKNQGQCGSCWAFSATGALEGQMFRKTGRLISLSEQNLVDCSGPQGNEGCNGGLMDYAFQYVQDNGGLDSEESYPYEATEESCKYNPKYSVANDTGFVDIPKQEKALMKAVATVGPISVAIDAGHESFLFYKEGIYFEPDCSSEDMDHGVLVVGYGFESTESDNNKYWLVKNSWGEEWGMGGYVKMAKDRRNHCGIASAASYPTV
Starred values were filed as active, the others as inactive; / = no result given. This is a sample that favours compounds with a hit; in the whole collection about 2.4% have one here.

SMILES | Yeast superoxide | APOBEC3A inh | APOBEC3G inh | PfG6PD inh | PfM18AAP inh-1 | PfM18AAP inh-2 | CTSL1 confirm
Cc1ccc(-c2ccc(/C=N/c3ncn[nH]3)o2)cc1Cl | 90 | 1 | 2 | 9 | 37* | 43* | 2
CCOC(=O)CCc1c(C)nc2cc(-c3ccc(Cl)cc3)[nH]n2c1=O | 89 | 1 | 0 | -27 | -1 | / | /
O=C(CSc1nc2cc(S(=O)(=O)N3CCOCC3)ccc2o1)Nc1c(F)cccc1F | 99 | -4 | 22 | 50 | 32* | 3 | -1
Cc1ccc(N2CC(C(=O)Nc3ccc(S(=O)(=O)N4CCOCC4)cc3)CC2=O)cc1Cl (stereo unspecified) | 102 | 0 | -2 | -3 | / | / | /
CC(=O)N1C[C@H]2CON(C)[C@H]2C[C@H]1c1cccc(-c2ccc(C#N)cc2)c1 | / | / | / | 0 | / | / | /
COc1ccccc1N1CCN(S(=O)(=O)c2c(C(=O)N3CCOCC3)c(C)n(C)c2C)CC1 | 105 | 0 | 1 | -5 | -6 | / | /
COC(=O)C1=C(C)NC(=S)NC1c1ccc(-c2cc(Cl)ccc2Cl)o1 (stereo unspecified) | 103 | -1 | -6 | 35 | 36* | -55 | 9
O=c1c2cc3c(=O)n(-c4ccccc4O)c(=O)c3cc2c(=O)n1-c1ccccc1O | 102 | -1 | -9 | -3 | 41* | -40 | 6
COCCCn1c(=O)c2ccccc2n2c(=S)[nH]nc12 | 107 | -8 | 35 | 28 | 35* | 25 | 2
O=C(O)Cc1c[nH]c2cccc(O)c12 | 90 | 43 | 33 | 29 | 44* | 0 | -6
O=c1c2ccccc2cnn1Cc1n[nH]c(=S)n1-c1ccc(F)c(Cl)c1 | 121 | 1 | 34 | 34 | 21 | / | /
Cc1ccc(Nc2ccc(C(=O)O)cc2N)cc1 | 99 | -5 | -3 | -25 | 55* | 4 | 7
COc1ccc(-c2sc(Nc3ccccc3)n[n+]2-c2ccc(F)cc2)cc1Br | 104 | -4 | -8 | 12 | -4 | / | /
Cn1ncc2c(NNC(=O)c3ccc(Cl)cc3Cl)ncnc21 | 90 | -2 | -5 | 2 | 41* | -2 | 0
COc1ccc(C(=O)/C=C/c2cc(OC)c(O)c(OC)c2)c(F)c1 | 108 | 0 | -1 | 21 | 20 | / | /
CC(CC(=O)O)Nc1ccccc1O (stereo unspecified) | 93 | -4 | -2 | 24 | 38* | 8 | -1
O=C(O)CCS(=O)(=O)c1cccc2cccnc12 | 93 | -2 | -5 | -1 | 3 | / | /
COc1ccc(OC)c(C2NC(=S)NC3=C2N2CCC3CC2)c1 (stereo unspecified) | 123 | -1 | -17 | -2 | 44* | -49 | 1
CCC(C)c1ccc(O)c(N)c1 (stereo unspecified) | 92 | -3 | 12 | 28 | 64* | 69* | 3
Cc1cccc(NC(=O)CN2CCc3cc4c(cc3C2)OCCCO4)c1 | 85 | 0 | 0 | -7 | 20 | / | /
O=C1/C(=C/c2ccco2)SC(=S)N1CCC(=O)N1CCCCC1CCO (stereo unspecified) | 95 | 35 | 13 | 15 | 32* | -26 | 1
O=C(CC12CC3CC(CC(C3)C1)C2)NCc1ccc(F)cc1 | 103 | -3 | -9 | 8 | 6 | / | /
COC(=O)/C=c1\sc2ncnn2c1=O | 95 | 3 | 18 | 41 | 38* | -30 | -2
Cc1c(NC(=O)COC(=O)C2=COCCO2)cccc1[N+](=O)[O-] | 107 | 0 | 3 | -13 | / | / | /
Nc1nc(Nc2cccc(Cl)c2)n[nH]1 | 101 | 2 | -6 | -6 | 43* | 7 | 2
SMILES | Yeast superoxide | APOBEC3A inh | APOBEC3G inh | PfG6PD inh | PfM18AAP inh-1 | PfM18AAP inh-2 | CTSL1 confirm
CCOC(=O)c1sc(NC(=O)c2ccc(S(=O)(=O)N(C)C)cc2)nc1C | 100 | -1 | -3 | 16 | -1 | / | /
COc1ccc2nc(C)cc(SCC(=O)N/N=C/c3cccc4ccccc34)c2c1 | 90 | -2 | -9 | 2 | 3 | / | /
Oc1ccc(N2CCN(c3ncnc4sc5c(c34)CCC5)CC2)cc1 | 104 | -3 | 15 | 62* | 39* | 3 | -1
O=[N+]([O-])/C(C=Nc1ccccc1O)=C\Nc1ccccc1O | / | / | / | -21 | 34* | 18 | 2
CSCC[C@H](NC(=O)N1CCn2c1nc1ccccc12)C(=O)N[C@@H](C(=O)O)c1ccccc1 | 80 | -2 | -5 | -7 | 51* | 42* | -5
C=CCn1nc(C(=O)N2CCOCC2)cc1-c1sc(NC(=O)c2ccccc2)nc1C | / | / | / | -18 | / | / | /
C[C@H](CO)N1C[C@H](C)[C@@H](CN(C)Cc2cccc(F)c2)Oc2cc(-c3cccc(C#N)c3)ccc2S1(=O)=O | / | / | / | 21 | / | / | /
O=C(NNc1nc2ccccc2s1)Nc1ccc(Cl)c(Cl)c1 | 106 | 0 | -4 | 50 | 60* | 49* | -4
CC(=O)NC(CC(=O)NNC(=O)c1cc2ccccc2cc1O)c1ccccc1 (stereo unspecified) | 107 | 3 | -3 | 6 | 32* | -16 | 1
CC(=O)N1CCN=C1SCc1cccc(F)c1 | 122 | -6 | -3 | -4 | -14 | / | /
CCOc1ccc(CCNC(=O)COC(=O)c2cc(OC)c(OC)cc2[N+](=O)[O-])cc1OCC | 97 | 2 | -8 | 4 | / | / | /
COc1cccc(OCCn2cc(C(=O)c3ccco3)c3ccccc32)c1 | 119 | 0 | -3 | 6 | 1 | / | /
Fc1ccc(/C=N/Nc2nn[nH]n2)cc1 | 134 | 6 | -4 | 0 | 21 | / | /
N#Cc1ccc(CSc2nnc(NC(=O)CCc3nc4ccccc4c(=O)[nH]3)s2)cc1 | 94 | 2 | -10 | 2 | / | / | /
Cc1occc1C(=O)NNC1=CC(=O)CC(C)(C)C1 | 92 | -1 | -4 | 10 | 55* | 30* | 4
COc1ccc(CN(C)C(=O)c2cccc(NS(=O)(=O)c3ccccc3)c2)cc1F | 101 | -6 | -1 | 2 | -4 | / | /
O=S(=O)(c1ccc(NC(=S)N/N=C/c2ccc(O)c(O)c2)cc1)N1CCOCC1 | 89 | -6 | -5 | -24 | 57* | 34* | -1
O=S(=O)(c1ccc(F)cc1)N1CCN(Cc2cc3c(cc2Br)OCCO3)CC1 | 111 | 8 | -12 | -3 | / | / | /
O=C(Nc1ccc(F)cc1)Nn1cnnc1 | 93 | -1 | -9 | 3 | 58* | 46* | -4
Cc1ccc(Nc2nc(-c3ccc(O)c(O)c3)cs2)nc1 | / | 1 | 1 | 39 | 63* | 43* | 2
CCN(CC)c1ccc2c(c1)OC(N)=C(C#N)C2c1cccnc1 (stereo unspecified) | 89 | 5 | 1 | 29 | 45* | 9 | 1
